The list is not random: actives were taken first. Their share in the collection is about 6.9%.
Giardia kill = kills Giardia lamblia | 0.15% of 340,000 active | activity change, % at 7.66 µM, hits read low | Giardia lamblia trophozoite viability; in the data active = activity change below about -80%; inconclusive = between about -30% and that limit;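 note: parasites exposed to compound for two days anaerobically before the ATP read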
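ATP-content bioluminescence gauges trophozoite survival. Cells (100/well) receive compound and incubate anaerobically for 48 hrs at 37 deg C; detection reagent follows for 15-30 min at room temperature.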
Vif-APOBEC3F blk = Vif-A3F binding inhibition. HeLa A3F-eYFP + Vif (tagged APOBEC3F with the HIV-1 protein that degrades it), YFP fluorescence increase. Potency, µM (series often up to 46.1 µM). 0.2% of 390,000 active; note: nearly all actives have a fitted effect of over 65% in size
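HeLa cells stably expressing Vif plus C-terminally eYFP-tagged A3F were seeded, incubated overnight at 37 deg C, dosed with compound, incubated overnight again at 37 deg C. Yellow fluorescence (Ex 488/Em 500-530) reported blocked Vif-mediated A3F-eYFP degradation.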
Vif-APOBEC3G blk = Vif-A3G binding inhibition; AID 602310; 0.076% of 410,000 active; HeLa A3G-eYFP + Vif (tagged APOBEC3G with the HIV-1 protein that degrades it), YFP fluorescence, overnight; Potency, µM (titrated, usually from 46.1 µM), hits mostly inhibitors; note: nearly all actives have a fitted effect of over 60% in size
Target sequence (Q9HC16 whole entry, looked up): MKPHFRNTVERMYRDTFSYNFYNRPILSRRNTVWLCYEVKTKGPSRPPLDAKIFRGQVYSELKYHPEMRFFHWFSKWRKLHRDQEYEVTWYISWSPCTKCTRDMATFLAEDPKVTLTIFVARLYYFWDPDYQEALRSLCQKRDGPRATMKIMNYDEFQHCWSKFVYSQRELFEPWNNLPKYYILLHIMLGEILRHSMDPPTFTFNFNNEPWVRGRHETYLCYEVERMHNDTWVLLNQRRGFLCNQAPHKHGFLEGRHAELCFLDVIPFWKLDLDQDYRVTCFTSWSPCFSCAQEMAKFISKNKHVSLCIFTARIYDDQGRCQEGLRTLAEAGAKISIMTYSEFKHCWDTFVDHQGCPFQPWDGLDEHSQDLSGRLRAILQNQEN
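HeLa cells stably expressing Vif and C-terminally eYFP-tagged A3G, seeded overnight at 37 deg C, then exposed to compound by pintool overnight at 37 deg C. Rise in yellow fluorescence (Ex 488/Em 500-530, Acumen) marks blocked Vif-driven A3G degradation.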
SW480 rereplic = DNA re-replication induction in SW480 cells. SW480 DNA re-replication, Hoechst DNA content imaging, 48 h. Potency, µM (doses to about 46.1 µM), actives largely listed as activators. 1.8% of 340,000 active; note: nearly all actives have a fitted effect of over 55% in size
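Quantitative HTS format with DMSO vehicle controls; 48 hr drug incubation at 37 C, then 40 min Hoechst staining and scanning imager measurement at 405 nm excitation.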
MCF10A rerep = inducers of DNA re-replication in MCF 10A breast cells | MCF 10A DNA re-replication, Hoechst nuclear intensity, 48 h | Potency, µM (highest dose often 46.1 µM), most hits filed as activators | 2.9% of 350,000 active | AID 624296; note: nearly all actives have a fitted effect of over 50% in size
IL1B secr inh = inhibitors of inflammasome signaling (IL-1 beta secretion); THP-1 LPS/ATP IL-1B secretion, AlphaLISA, 16 h; active compounds read low; activity change, % at 57.5 µM; 4.7% of 360,000 active; in the data active = activity change below about -50%; inconclusive = mostly about -30% to -49%
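Secreted IL-1B measured by AlphaLISA bead assay after 16 h compound exposure of THP-1 cells; compounds (final up to 57.5 uM) added 1 h before LPS (250 ng/mL) and ATP (1.25 mM) stimulation; lower signal means less secretion.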
Hits are given with their value; – = inactive; ? = inconclusive; · = not tested or not shown; ! = not active in a repeat; [ ] = dose if it differs, or a comment. Unless noted, calls come from the whole dose curve; as a rule, active = well fitted curve in the direction sought with a large enough effect; inconclusive = small, poorly fitted or top-dose-only effect, or another doubt; inactive = no such curve, though single readings can be large; an effect the other way counts as inactive or inconclusive.

SMILES | Giardia kill | Vif-APOBEC3F blk | Vif-APOBEC3G blk | SW480 rereplic | MCF10A rerep | IL1B secr inh
COc1cccc(O)c1CN1CCC(C(=O)Nc2ccc(-c3cccc(C)c3)cc2)CC1 | – | – | – | ? | ? | -95
CCCCNC(=S)NCC(c1ccccc1)c1c[nH]c2ccccc12 (configuration not stated) | – | – | – | ? | ? | –
CSc1nc2ncc3c(n2n1)CC1c2ccccc2CCN1C3=O (configuration not stated) | – | – | – | – | – | –
COCCNC(=O)C1CC(c2cccc(OC)c2)=NO1 (configuration not stated) | – | – | – | – | – | –
CC1=C(C(=O)OC2CCCCCCC2)C(c2cc3c(cc2Br)OCO3)CC(=O)N1 (configuration not stated) | – | – | – | ? | 5.8µM | -59
Cc1ccc(N(C(C)C(=O)Nc2cc(Cl)ccc2Oc2ccccc2)S(C)(=O)=O)cc1 (configuration not stated) | – | – | – | 8.2µM | – | -69.2
CCc1ccc(C(=O)c2cn(CC(=O)Nc3cccc(OC)c3)c3ccc(OC)cc3c2=O)cc1 | · | – | – | · | · | ·
O=C(Nc1cccc(Cl)c1)C1CCCN(c2nn3cc(-c4ccc(F)cc4)nc3s2)C1 (configuration not stated) | · | – | – | · | · | ·
CC1CCCN(C(=S)Nc2ccc(Nc3ccccc3)cc2)C1 (configuration not stated) | – | – | – | – | – | -85.7
CC(=O)Nc1ccc(S(=O)(=O)Nc2cc(-c3cn4ccccc4n3)ccc2C)cc1 | · | – | – | · | · | ·
CCN(CC)c1ccc(/C=N/NC(=S)NCc2ccccc2)cc1 | – | – | – | ? | 20.6µM | –
Cc1ccc(CNC(=O)c2ccc3c(c2)NC(=O)C(CS(=O)(=O)Cc2cccc(C)c2)N3)cc1 (configuration not stated) | · | 22µM | – | · | · | ·
O=C(c1ccc(N2C(=O)c3ccccc3C2=O)cc1)N1CCCCC1 | – | – | – | – | – | –
Cn1c(SCC(=O)NCc2ccco2)nnc1-c1ccc(NC(=O)c2ccccc2)cc1 | · | · | – | · | · | ·
c1ccc(Cn2c(CNc3nc4ccccc4n3CCN3CCCCC3)nc3ccccc32)cc1 | – | – | – | ? | ? | -51
Cc1cccc(N2CCN(C(=O)c3ccc4[nH]c(C)c(C)c4c3)CC2)c1C | – | – | ? | 3.3µM | 2.3µM | –
COCCN1CCCC(CNCc2cn(C)nc2-c2ccc(Oc3ccccc3)cc2)C1 (configuration not stated) | – | – | – | ? | ? | -51.3
Clc1ccc(OCCOCCN2CCc3ccccc3C2)c(Cl)c1 | – | ? | – | – | ? | -82.5
COc1ccc2oc(=O)c(-c3csc(-c4ccc(Br)cc4)n3)cc2c1 | · | – | – | · | · | ·
O=C(CCCN1C(=O)/C(=C/c2ccccc2)SC1=S)NCCCn1ccnc1 | – | – | – | – | ? | –
CNC[C@H]1Oc2ccc(NC(=O)Cc3cn(C)c4ccccc34)cc2CC(=O)N([C@@H](C)CO)C[C@H]1C | – | – | – | – | – | –
O=C(NCCCN1CCOCC1)c1ccc2c(c1)N(Cc1ccccc1)CCS2 | – | – | – | – | ? | ?
COc1ccc(CNC(=O)C2CCN(C(=O)c3ccc(-n4ccc5ccccc54)s3)CC2)cc1 | · | – | – | · | · | ·
CC(C)(C)c1ccccc1OCC(=O)Nc1ccccc1C(=O)NCc1cccnc1 | – | – | – | – | ? | -90
O=C(CSc1nc2ccccc2c(=O)n1Cc1ccccc1)Nc1ccc(Br)cc1C(=O)O | – | – | – | – | 23.1µM | –
SMILES | Giardia kill | Vif-APOBEC3F blk | Vif-APOBEC3G blk | SW480 rereplic | MCF10A rerep | IL1B secr inh
CC(C)NC(=S)N/N=C1\CCCc2ccccc21 | – | ? | – | ? | – | –
COc1ccc(NC(=O)C2=C(C)C(=O)OC23CCN(C(C)C)CC3)cc1Cl | · | – | – | · | · | ·
CC(=O)N/N=C/c1cc([N+](=O)[O-])ccc1OCCOc1ccccc1 | – | – | – | 20.6µM | – | –
CCCOc1ccc(C(=O)Nc2nc(C)c(Cc3ccc4c(c3)OCO4)s2)cc1 | – | – | – | ? | ? | –
CC(=O)N1CCc2c(sc(NC(=O)CSc3ccccc3)c2-c2nc3ccccc3s2)C1 | – | ? | ? | · | · | ·
CCOc1ccc2nc(NC(=O)c3nc(SCc4ccc(C)cc4)ncc3Cl)sc2c1 | · | – | – | · | · | ·
O=C(Nc1ccn(CCCN2CCN(c3ccccc3)CC2)c(=O)n1)OCc1ccccc1 | · | – | – | · | · | –
Cc1cccn2cc(COc3cccc([N+](=O)[O-])c3)nc12 | – | – | – | – | – | –
O=C(Nc1cc(-c2ccc(Cl)cc2)no1)c1ccc(F)cc1 | · | – | – | · | · | ·
C=CC[C@@H](CC(=O)N(CCO)Cc1ccccc1)C(=O)NC[C@@H](OC(=O)[C@@H](CC=C)Cc1ccc(F)cc1)c1ccccc1 | – | – | – | – | ? | ?
Nc1ccc(C#Cc2c(-c3ccsc3)oc3ccc(N4CCOCC4)cc23)cc1 | – | – | – | – | 13µM | –
COC(=O)c1sc2cccc(F)c2c1S(=O)(=O)NCc1ccc(Cl)cc1 | · | – | – | · | · | ·
CCC(C)(C)n1nnnc1C(c1ccncc1)N1CCC(Cc2ccccc2)CC1 (configuration not stated) | – | · | – | – | – | –
CC1(C)CC2(C)OC(=N)C1(C#N)C2(C#N)C#N (configuration not stated) | – | – | – | – | 23.1µM | -101.3
COc1cc(-c2noc(C)c2-c2ccc3[nH]ccc3c2)cc(OC)c1OC | – | – | 14.1µM! | 2.59µM | ? | –
COc1ccc(NC(=O)/C(=C\c2ccco2)NC(=O)c2ccco2)cc1 | – | – | – | – | – | –
c1ccc(CCCCN2C(Nc3ccccc3)=NC[C@@H]2Cc2ccccc2)cc1 | – | – | – | –[9.22 µM] | ? | -55
N#Cc1c(N)n(-c2cccc(Cl)c2)c2nc3ccccc3nc12 | · | – | – | · | · | ·
O=C(Nc1ccc(Cl)cc1)Nc1ccccc1NS(=O)(=O)c1cccs1 | – | – | – | – | 18µM | –
Cc1[nH]c2ccccc2c1C1=CC(=O)C=CC1=O | – | ? | ? | ? | – | -101
O=C(C=Cc1ccco1)c1ccc2ccccc2c1 | – | – | – | – | ? | -64.8
CC(=O)Nc1ccc(C(=O)NNS(=O)(=O)c2ccc(C)cc2)cc1 | – | – | – | 4.11µM | – | –
Cc1c(C)n(CC(O)CN(CCO)CCO)c2ccccc12 (configuration not stated) | – | – | – | – | – | –
CCOC(=O)C1=C(C)N=C2SC(C(=O)OC)=CC(=O)N2C1c1ccc(F)cc1 (configuration not stated) | – | – | – | – | – | -60.8
COc1cccc2c(=O)n(CC(=O)Nc3ccccc3)ccc12 | – | – | – | – | – | –
COc1ccc(Cn2c(C)nc3c(c2=O)c2nc4ccccc4nc2n3Cc2ccco2)cc1 | – | ? | – | 20.6µM | 18.4µM | –
CC1=Nn2c(nnc2-c2ccccc2Cl)SC1 | – | – | – | – | – | –
O=C(O)c1cc(N=Nc2c(O)ccc3ccccc23)cc(C(=O)O)c1 | – | – | – | – | – | –
Cc1cccc2cc(CN(CC3CCCO3)C(c3nnnn3Cc3ccco3)C(C)C)c(=O)[nH]c12 (configuration not stated) | – | – | – | ? | ? | -61
Cc1cccc(C)c1OC(=O)CSc1nnc(CNC(=O)c2ccccc2)o1 | · | – | – | · | · | ·

High-throughput results from PubChem.
